HCMV inh – inhibitors of human cytomegalovirus; 410,000 tested, 4.5% active; HFF cells, HCMV-luciferase reporter, 72 h; stronger effect = lower value; activity change, negative = inhibition, % at 57.5 µM; AID 1259415; in the data active = activity change below about -60%; inconclusive = no clear call, values can overlap the other calls; inactive = above about -39%
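Screen run at 2 compound doses on HFFs infected with reporter HCMV, MOI 1 PFU/cell. Luciferase activity from cell lysates at 72 h post infection gave inhibition relative to buffer-only and Salinomycin wells.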
LASV entry inh – inhibitors of Lassa virus binding or cell entry. Lassa virus pseudotype entry inhibition, cell reporter. Potency, µM (top dose mostly 37.9 µM), without a hit: at the top dose activity change, negative = inhibition, hits mostly inhibitors. 300,000 tested, 1.2% active. AID 540256; calls by dose curve; tested in HEK293 cells; also: potency is read from the fitted curve at half-maximal effect; nearly all actives have a fitted effect of over 50% in size
FMDV antiviral – blocks foot and mouth disease virus; 410,000 tested, 1.2% active; FMDV antiviral cell-based qHTS; Potency, µM (highest dose often 57.9 µM), without a hit: top-dose activity change, negative = inhibition, actives largely listed as inhibitors; calls by dose curve; tested in HEK293T cells; also: read-out not given here; potency is read from the fitted curve at half-maximal effect; nearly all actives have a fitted effect of over 45% in size
HCV inhibitor – HCV inhibition; Huh7.5.1 HCVcc-Cre infection, luciferase reporter, 44 h; Potency, µM (series often up to 41.8 µM), for the others: at the top dose activity change, negative = inhibition, hits mostly inhibitors; 340,000 tested, 3.4% active; active = well fitted inhibition curve with a large enough effect; inconclusive = small, poorly fitted or top-dose-only effect, or another doubt; inactive = no such curve, though single readings can be large or run the other way; also: potency is read from the fitted curve at half-maximal effect
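Cells seeded at 1,000/well and cultured 4 h, then compounds added followed by HCVcc-Cre virus (~0.5 moi). After 44 h further culture, luciferase substrate was added, plates held 15 min at room temperature, and luminescence read for 15 sec.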
MARV entry inh – Marburg virus entry inhibition | AID 540276 | 300,000 tested, 1.8% active | Potency, µM (series often up to 37.8 µM), for the others: at the highest dose activity change, negative = inhibition, actives largely listed as inhibitors | Marburg virus pseudotyped entry inhibition, cell reporter; calls by dose curve; tested in HEK293 cells; also: potency is read from the fitted curve at half-maximal effect
Numbers without * were called inactive; ? = inconclusive; / = no result given; [ ] = remark or other dose. Hits are enriched below; roughly 7.9% of the tested compounds scored in any of these assays. % is scaled to controls: 0 for no effect and ±100 for the full control effect.

SMILES	HCMV inh	LASV entry inh	FMDV antiviral	HCV inhibitor	MARV entry inh
CCOc1ccccc1NC(=O)COC(=O)/C=C/c1ccc(OC)c(OC)c1	?	-22%	18µM*	?	?
COc1ccc2c(c1)CCc1cnc(-n3ncc(C(=O)N(C)CC4CCCN(C)C4)c3C)nc1-2 (stereo not drawn)	/	/	-6%	/	/
CCN(CC)CCCN(C(=O)c1ccco1)c1nc(-c2ccc(C)cc2)cs1	?	?	2%	?	8.9µM*
O=C1CN=C(Nc2ccccc2)N1Cc1cccs1	-17	1%	1%	6%	0%
O=C(Nc1nc(-c2ccc(Cl)cc2Cl)cs1)c1ccc(OCC2CCCO2)cc1 (stereo not drawn)	-63*	?	?	8.9µM*	?
Fc1ccccc1C1c2[nH]c3ccccc3c2CCN1Cc1cccn1-c1ncccn1 (stereo not drawn)	?	?	13%	-21%	3.2µM*
CC(=O)c1ccc(NC(=O)c2ccc3nc(-c4ccco4)c(-c4ccco4)nc3c2)cc1	/	-22%	?	?	?
COc1cccc(NC(=O)CN(C)C(=O)c2cccc(S(=O)(=O)N3CCN(c4ccccc4)CC3)c2)c1	-26	/	0%	?	/
Cc1cnc(C(=O)N(c2ccccc2)C(c2ccccc2)c2nc3ccccc3[nH]2)cn1 (stereo not drawn)	26	/	38%	/	/
O=C(Nc1ccc(Oc2ccccc2)nc1)C1CCN(Cc2ccccc2)CC1	-21	/	-3%	?	/
COc1cccc(NC(=O)N(C)C[C@H]2Oc3cc(C#Cc4ccncc4)ccc3S(=O)(=O)N([C@H](C)CO)C[C@H]2C)c1	-109*	/	91%	/	/
CC(=O)c1ccc(Oc2nc(-c3cccnc3)nc3ccccc23)cc1	-14	-22%	-12%	11µM*	-1%[46.1 µM]
O=C(NCCCN1CCCC1)c1cc2c(Cl)nc3ccccc3c2s1	-35	?	-2%	18µM*	10µM*
COc1cc(/C=N/NC(=O)CCn2nnc3ccccc32)ccc1O	15	3%[46.1 µM]	14%	9%	0%[46.1 µM]
Cc1ccc(NC(=O)CSc2nncn2C)c(C)c1	-105*	6%[46.1 µM]	-16%	/	-11%[46.1 µM]
COC(=O)[C@@H]1CC[C@H](C)[C@@H](c2ccc(C)cc2)N1C(=O)c1ccc(C=NOC[C@@H](O)COCc2ccco2)cc1	/	15%[14.3 µM]	/	/	?
COc1ccc(-c2[nH]ncc2/C=C(/C#N)C(=O)NC2CCCCC2)cc1	-34	?	?	13µM*	?
Cn1c(SCc2ccc(F)cc2)nc2ccc(C(=O)NCc3ccc(Cl)cc3)cc21	-35	/	-28%	/	?
Cc1cccc(NC(=O)c2c(C)oc3ncn(CC(C)C)c(=O)c23)n1	4	14%[46.1 µM]	-12%	/	/
CC(C)C(=O)NCCc1nc2ccccc2n1CCCOc1ccc(Cl)cc1	-13	?	?	-18%	?
COc1cc(C2C(=O)N(C3CCCCC3)CC(=O)N2CCC2=CCCCC2)ccc1OC(C)C (stereo not drawn)	-13	17%[46.1 µM]	-27%	/	/
C[C@]12c3[nH]c4ccccc4c3CCN1C(=O)C(CC(=O)NCC13CC4CC(CC(C4)C1)C3)C[C@@H]2C(=O)N1CCOCC1 (stereo partly drawn)	-38	/	?	?	/
CC(C)(CCl)C(=O)Nc1ccc(C(F)(F)F)cc1	-76*	2%	6%	5%	-6%[46.1 µM]
COc1cc(/C=N/Nc2nc3c(c(=O)n(C)c(=O)n3C)n2Cc2ccccc2)ccc1OC(=O)c1ccco1	39	?	14µM*	?	?
Cn1nc(C(=O)NCCN2Cc3ccccc3OC(c3ccsc3)C2)c2ccccc2c1=O (stereo not drawn)	/	/	-5%	/	/
SMILES	HCMV inh	LASV entry inh	FMDV antiviral	HCV inhibitor	MARV entry inh
COc1cc(C(=O)Nc2ccc(C)cc2)c2ccccc2n1	-60*	?	-5%	-7%	?
COc1ccc(OC)c(-c2nnc3n2N=C(c2ccc(OC)c(OC)c2)CS3)c1	-67*	/	-11%	/	/
CCOC(=O)Cn1c(S(=O)(=O)Cc2ccccc2Cl)nc(-c2ccccc2)c1-c1ccccc1	-32	12µM*	1%	8%	5.2µM*
COc1ccc(C(=O)N/C(N)=N/c2nc3ccccc3o2)cc1	11	-20%	-2%	?	-28%[46.1 µM]
Cc1cnc([N+](=O)[O-])n1CCOC(=O)NC(=O)c1ccccc1Cl	-66*	/	6%	?	11%[46.1 µM]
Cc1nn(CCC(=O)NCc2ccc(Cl)cc2)c(=O)c2nn(-c3ccccc3)c(C)c12	2	-17%[46.1 µM]	?	/	/
CN1C(=O)C(C2(O)C(=O)N(Cc3ccccc3)c3cc(F)ccc32)c2ccccc21 (stereo not drawn)	-23	/	/	/	/
Cn1nc(C(C)(C)C)cc1C(=O)NCc1ccc2c(c1)OCO2	-83*	/	?	1µM*	/
O=C(CSc1nnc(-c2ccc(F)cc2)c2ccccc12)Nc1c(F)cccc1F	-83*	?	-10%	-21%	-20%
CCOc1ccccc1NC(=O)CC(O)(C(F)(F)F)C(F)(F)F	26	-16%	-14%	10%	0%
CCCCCCN1C=CC(=C2C(=O)c3ccccc3C2=O)C=C1	-66*	/	-74%	3%	/
c1ccc(-n2nnnc2NCCc2c[nH]c3ccccc23)cc1	1	-18%	54%	-21%	-5%
C/C(=N\NC(N)=S)c1cc(-c2ccccc2)c(-c2ccccc2)s1	-3	?	-17%	6.3µM*	?
CCN(CC)CCOC(=O)c1ccc(N/C=C(/C#N)c2nc(-c3ccc(OC)cc3)cs2)cc1	-77*	18%	-6%	?	4µM*
CC(=O)N1c2ccc(S(=O)(=O)N3CCC(C(=O)N4CCN(c5ccc(Cl)cc5)CC4)CC3)cc2CC1C (stereo not drawn)	-74*	/	?	10µM*	/
CC(=O)NC(NC(C)=O)c1cccc(OCc2ccccc2)c1	-68*	16%	-15%	4%	-1%
CSc1ccc(CN2C(=O)C(C)ON=C2c2ccccc2F)cc1 (stereo not drawn)	-98*	/	-21%	/	/
COc1ccc(N)c2c1C(=O)c1ccccc1C2=O	27	?	-6%	?	0%
O=C(Nc1nc(-c2cccs2)cs1)c1cccc(S(=O)(=O)N2CCCCCC2)c1	95	-16%	3%	11µM*	?
CCCCn1ccnc1C(=O)c1cc(S(=O)(=O)N2CCOCC2)ccc1C	-66*	-21%	-12%	11µM*	?
COc1ccc2cc(C(=O)/C=C/c3cc(OC)c(O)c(OC)c3)ccc2c1	-33	?	21%	?	?
COc1ccc(C(=O)/C=C/c2ccccc2)cc1	/	/	12%	/	/
COc1cccc(/C=C/C(=O)OCC(=O)c2c[nH]c3ccccc23)c1OC	-17	12%	25µM*	?	2%
CC(=O)c1ccc2c(c1)N(CCCN1CCC(CCO)CC1)c1ccccc1S2	18	/	-15%	3.2µM*	/
Cc1ccc(NC(=O)Cc2nc(COC(=O)c3c(F)cccc3Cl)cs2)cc1	-17	2%	-23%	8.9µM*	-12%[46.1 µM]
COC(=O)[C@@H]1C[C@@]2(O)[C@@H](O)[C@@H](O)[C@@H](O)C[C@H]2N1Cc1cc(OC)cc(OC)c1	-100*	/	16%	0.5µM*	/

Screens (PubChem BioAssay)
